Laboratory results published in the OligoGym collection.

target: STK32B; test: pooled miR-30 sensor sort-seq; sequence = guide strand; conditions: shRNA
Further: reference of the scale not given here.

Row | Sequence | sensor-assay potency score (higher = more potent)
1 | TGTAATGTGAACATGTCCGTGT | 1.03
2 | TTGTCTGGCTTGATGTCTCTGT | 0.0607
3 | TTGGATTCTAGAATCATCTCTT | 0.951
4 | AACATGTCCGTGTTCATCCAGC | -0.285
5 | TTCACTACCGTCGCTATGTTGA | -0.4
6 | TAATGTGAACATGTCCGTGTTC | -0.137
7 | TTCTTGAACACCGCGTCCCAGT | -0.825
8 | TAGTGTCTCGCTTCTGCACGAT | -0.331
9 | TTTGCCAATCGCTTCTTCTTTT | -0.852
10 | TTTCTTAGTGTCTCGCTTCTGC | 0.225
11 | TTGCATGATCTGCAGCTCCCGG | -1.07

target: STMN2; test: as above; conditions: shRNA

Row | Sequence | sensor-assay potency score (higher = more potent)
12 | TTCCATTTTCAGGATCAGCTTT | -0.67
13 | ATCATCGTAAGTATAGATGTTG | -0.449
14 | TTCTGAAGGACTTCTCGCTCGT | 0.283
15 | TTCACTTCCATATCATCGTAAG | -0.831
16 | TTGGAGAAGCTAAAGTTCGTGG | -0.769
17 | TTGATTTGCTTCACTTCCATAT | -0.805
18 | TTTTCCTCCGCCATCTTGCTGA | -0.369
19 | TTTCTTCTGGATCTCCTCCAGG | -0.912
20 | TTTGCTTCACTTCCATATCATC | -1.64
21 | TAAGTATAGATGTTGATGTTGC | -0.111
22 | TAATAGCAGCTAGATTAGCCTC | -0.915
23 | TTCTTCTTTCCTCTGCAGCCTC | -0.81

target: STRA6; test: as above; conditions: shRNA

Row | Sequence | sensor-assay potency score (higher = more potent)
24 | TGTAGCTGAAAGCACCAGCTTC | -0.655
25 | AACAGTCCCAGTATCTTCCAGG | -0.995
26 | TGAGATGTAGCACACTTCCAGA | -1.21
27 | TTCGGTACGTGTAGTAGCCGGG | -0.203
28 | TTTCTTTCTCCAGAACCCCTGC | -0.557
29 | TTCCTCAGAGTAGCTGCTCTGC | -1.09
30 | TAGTACTTGTAGATCTTGGGCA | 0.389
31 | TAGATGCAGTGTCTCAAGCAGA | -0.804
32 | TTTCGGTACGTGTAGTAGCCGG | -0.648
33 | TCAATCTTCAAGAAGTTTCGGT | 0.639
34 | TAGGCACTGAAGCTCATCCAAC | -1.34
35 | TTGGAGGTGTGGTAGCTGCTTC | -0.709

target: STRADB; test: as above; conditions: shRNA

Row | Sequence | sensor-assay potency score (higher = more potent)
36 | TTGATGGCTTGTTATAAGCAGG | -1.06
37 | TTACTGTGTGAGTTCCACTGGA | 0.572
38 | TTGCAAACAGAGCTGTACCAAG | -0.672
39 | ATCTTGTTGCAAACAGAGCTGT | -0.583
